# Experimental data as given in PubChem BioAssay (NCI).
# This is part of a sample that, as a whole, favours compounds with a hit. Of some 83,000 tested, about 20% had one in any assay.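 Each cell line was grown in a 96-well plate and treated with one concentration of compound for 48 hours. Values below 10 were considered active.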 Values without a mark were called inactive. The source made the active and inactive calls.
# Test system: HL-60(TB) leukemia
# Assay: NCI-60 one-dose screen, 48 h (100 = growth as untreated, 0 = no growth, -100 = all killed)
# Conditions: 10 µM unless noted
row,Structure (SMILES),growth
1,Cc1ccc(C(=O)CC(=O)C(F)(F)C(F)(F)C(F)(F)F)s1,101%
2,O=C1NC(=C(Cl)Cl)/C(=N/S(=O)(=O)N2CCCCC2)N1,-70.3% (active)
3,O=C(COc1ccc(/C=C2\Oc3ccc4ccccc4c3C2=O)cc1)c1ccc(Cl)cc1,86.5%
4,COc1ccc(OC)c(/C=C2\Oc3cc(O)ccc3C2=O)c1,95.7%
5,Cc1cc2nc3c4cc(Cl)ccc4n(CCN(C)C)c3nc2cc1C,20%
6,O=c1c2cccc3c(NC4CCCCC4)ccc(c32)c2nc3ccccc3n12,62.6%
7,CN1C(=O)N(C)[C@H]2NC(NN)=N[C@H]21,102%
8,COc1ccc(NC(=O)c2sc3nc(C)c(C(O)c4ccc(OC)cc4)cc3c2N)cc1 (stereo unspecified),-59.5% (active)
9,CCN1CCN(CC(=O)Nc2nc3ccc(NCc4ccc(F)cc4)cc3s2)CC1,96.4%
10,CCOC(=O)[C@@H](C)C[C@H](Cc1ccccc1)NC(=O)c1csc([C@@H](C[C@H](C(C)C)N(C)C(=O)[C@@H](NC(=O)[C@H]2C[C@H](O[Si](C)(C)C(C)(C)C)CCN2C)C(C)C)OC(C)=O)n1,-36.9% [9.25 µM] (active)
11,Cn1cc(-c2ncnc3ccc(-c4cnc(Cl)c(NS(C)(=O)=O)c4)cc23)c2ccccc21,17.9%
12,COC(=O)[C@]1(C)CCC[C@]2(C)c3ccc(C(C)C)cc3C(=O)[C@@H](Br)[C@@H]12,68.1%
13,CCSc1ccc([C@@H]2[C@@H](O)C(=O)N2c2cc(OC)c(OC)c(OC)c2)cc1,-35.4% (active)
14,C=CCCCCCCCCC(=O)[O][Sn]([CH2]CCC)([CH2]CCC)[CH2]CCC,-15.1% (active)
15,Cc1cc(NC(=O)CNc2nc(Oc3ccc(F)cc3)nc(-c3ccc(F)cc3)n2)ccc1Cl,96.4%
16,CCCCCCCCCCCCCCCCCCOc1ccc(CC(=O)OCC[N+]2(C)CCCC2)cc1,101%
17,Nc1n[nH]c2ccc([C@@H]3Nc4ccc5cn[nH]c5c4[C@H]4C5CCC(C5)[C@@H]34)cc12 (stereo partly specified),-29.2% (active)
18,COc1cc(OC)c2c(c1Cl)O[C@]1(C2=O)C(OCc2ccccc2)=CC(=O)C[C@H]1C,-12% (active)
19,CCc1cccc(CC)c1N1C(=O)C=CC1=O,-7.6% (active)
20,c1ccc(OCc2nnc(-c3ccc(Oc4ccccc4)cc3)o2)cc1,99.6%
21,O=C(CCc1nnc(Cn2ccnc2)o1)c1nc2ccccc2[nH]1,106%
22,Cc1ccc(/C=C2/C(=O)Nc3cc(Cl)c(-c4csc(N)n4)cc32)cc1,22.2%
23,O=C(O)CCCN1C(=O)CSC1=S,103%
24,Cc1cc2c(cc1C)N(C(=O)CCl)CCN2C(=O)CCl,-41.3% (active)
25,Clc1cccc(Cl)c1/C=C/c1cc(/C=C/c2c(Cl)cccc2Cl)[nH]n1,12.6%
26,O=c1ccccc(-c2ccc(Br)cc2)c1O,-35.9% (active)
